# Measured values reported in paper PMC7862700, “An all-to-all approach to the identification of sequence-specific readers for epigenetic DNA modifications on cytosine”.
# How the values were obtained:
# Test in all cases: DAPPL (digital affinity profiling via proximity ligation, sequencing); 10 mM Tris-HCl pH 7.5, 50 mM NaCl, 1 mM DTT, 4% glycerol, room temperature, 30 min; GST-TFs on glutathione beads, 16-mer random dsDNA library, 0.1% formaldehyde crosslink after washing; high values mean tight binding
# [1] = biological target: T1, FEV (Homo sapiens, UniProt Q99581 1-238); conditions: protein: recombinant; tags: N-terminal GST; dsDNA, one strand shown
# T1 sequence: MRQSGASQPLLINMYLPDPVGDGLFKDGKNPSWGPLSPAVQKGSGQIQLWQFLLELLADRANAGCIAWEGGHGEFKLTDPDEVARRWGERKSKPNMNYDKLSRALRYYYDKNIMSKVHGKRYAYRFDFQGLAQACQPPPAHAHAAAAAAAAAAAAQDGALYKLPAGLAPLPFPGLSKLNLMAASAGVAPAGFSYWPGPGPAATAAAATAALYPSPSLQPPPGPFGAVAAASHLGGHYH
# Method in brief: (§1)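 Beads coated with glutathione captured GST-fused human transcription factors that had been expressed in yeast, and the factors were then given DNA barcodes and pooled with a tag-only sample. The pools were incubated with 200 nmole of a random double-stranded 16-mer DNA library in Tris/NaCl/DTT/glycerol buffer for 30 min at room temperature, washed, crosslinked with 0.1% formaldehyde and proximity-ligated with BsaI/T4 ligase at 37 °C for 1 h. PCR amplification and Illumina NextSeq500 sequencing came last. Binding signal is each hexamer's read frequency for a factor divided by its frequency for the tag-only sample.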
# [2] = biological target: ETV5 (Homo sapiens, UniProt P41161 1-510); conditions: protein: recombinant; tags: N-terminal GST; dsDNA, one strand shown
# Method in brief: as §1
# [3] = biological target: HSF1 (Homo sapiens, UniProt Q00613 1-529); conditions: protein: recombinant; tags: N-terminal GST; chain copies: 3; dsDNA, one strand shown
# Method in brief: as §1
# [4] = biological target: T2, SPIC (Homo sapiens, UniProt Q8N5J4 1-248); conditions: protein: recombinant; tags: N-terminal GST; dsDNA, one strand shown
# T2 sequence: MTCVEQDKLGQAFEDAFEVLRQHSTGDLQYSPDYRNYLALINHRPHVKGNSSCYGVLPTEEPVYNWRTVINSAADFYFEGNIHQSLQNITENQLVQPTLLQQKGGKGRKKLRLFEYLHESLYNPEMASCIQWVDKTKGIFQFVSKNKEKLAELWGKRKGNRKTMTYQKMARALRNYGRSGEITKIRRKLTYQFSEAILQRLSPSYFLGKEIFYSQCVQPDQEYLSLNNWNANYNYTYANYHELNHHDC
# Method in brief: as §1
# [5] = biological target: ELF4 (Homo sapiens, UniProt Q99607 1-663); conditions: protein: recombinant; tags: N-terminal GST; dsDNA, one strand shown
# Method in brief: as §1
# [6] = biological target: T3, ELK4 (Homo sapiens, UniProt P28324-2 1-405); conditions: protein: recombinant; tags: N-terminal GST; dsDNA, one strand shown
# T3 sequence: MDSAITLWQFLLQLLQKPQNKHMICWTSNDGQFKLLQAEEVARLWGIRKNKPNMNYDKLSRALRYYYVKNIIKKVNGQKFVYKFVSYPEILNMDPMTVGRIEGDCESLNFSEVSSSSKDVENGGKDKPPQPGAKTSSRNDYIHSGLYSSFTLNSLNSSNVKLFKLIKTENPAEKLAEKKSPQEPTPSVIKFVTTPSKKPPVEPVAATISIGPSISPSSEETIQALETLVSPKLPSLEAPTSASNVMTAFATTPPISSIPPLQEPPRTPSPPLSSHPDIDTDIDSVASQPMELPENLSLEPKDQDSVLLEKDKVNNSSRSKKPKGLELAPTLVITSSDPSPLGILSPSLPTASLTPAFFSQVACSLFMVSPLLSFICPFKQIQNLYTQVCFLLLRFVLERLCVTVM
# Method in brief: as §1
# [7] = biological target: T4, ETV2 (Homo sapiens, UniProt O00321 1-342); conditions: protein: recombinant; tags: N-terminal GST; dsDNA, one strand shown
# T4 sequence: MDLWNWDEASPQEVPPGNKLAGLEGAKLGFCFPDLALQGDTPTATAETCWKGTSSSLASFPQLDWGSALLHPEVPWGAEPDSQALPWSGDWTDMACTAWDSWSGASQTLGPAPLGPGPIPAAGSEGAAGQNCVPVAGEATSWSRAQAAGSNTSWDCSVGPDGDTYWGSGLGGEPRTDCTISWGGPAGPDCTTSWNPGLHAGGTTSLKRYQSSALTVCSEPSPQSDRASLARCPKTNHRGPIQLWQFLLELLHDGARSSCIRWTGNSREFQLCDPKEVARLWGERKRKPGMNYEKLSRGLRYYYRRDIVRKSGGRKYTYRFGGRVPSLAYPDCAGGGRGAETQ
# Method in brief: as §1
# [8] = biological target: T5, ELF3 (Homo sapiens, UniProt P78545 1-371); conditions: protein: recombinant; tags: N-terminal GST; dsDNA, one strand shown
# T5 sequence: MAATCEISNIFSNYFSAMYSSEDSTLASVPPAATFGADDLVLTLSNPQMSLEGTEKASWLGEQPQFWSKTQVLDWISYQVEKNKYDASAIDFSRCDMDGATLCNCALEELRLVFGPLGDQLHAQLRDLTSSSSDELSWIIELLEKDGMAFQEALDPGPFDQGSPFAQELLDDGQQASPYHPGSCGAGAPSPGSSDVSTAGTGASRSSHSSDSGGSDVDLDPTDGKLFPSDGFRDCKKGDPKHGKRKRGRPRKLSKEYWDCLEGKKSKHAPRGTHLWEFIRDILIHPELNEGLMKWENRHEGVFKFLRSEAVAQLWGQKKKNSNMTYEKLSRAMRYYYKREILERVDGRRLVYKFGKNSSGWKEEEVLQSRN
# Method in brief: as §1
# [9] = biological target: CRX (Homo sapiens, UniProt O43186 1-299); conditions: protein: recombinant; tags: N-terminal GST; dsDNA, one strand shown
# Method in brief: as §1
# [10] = biological target: ETV1 (Homo sapiens, UniProt P50549 1-477); conditions: protein: recombinant; tags: N-terminal GST; dsDNA, one strand shown
# Method in brief: as §1
# [11] = biological target: T6, ERF (Homo sapiens, UniProt P50548 1-548); conditions: protein: recombinant; tags: N-terminal GST; dsDNA, one strand shown
# T6 sequence: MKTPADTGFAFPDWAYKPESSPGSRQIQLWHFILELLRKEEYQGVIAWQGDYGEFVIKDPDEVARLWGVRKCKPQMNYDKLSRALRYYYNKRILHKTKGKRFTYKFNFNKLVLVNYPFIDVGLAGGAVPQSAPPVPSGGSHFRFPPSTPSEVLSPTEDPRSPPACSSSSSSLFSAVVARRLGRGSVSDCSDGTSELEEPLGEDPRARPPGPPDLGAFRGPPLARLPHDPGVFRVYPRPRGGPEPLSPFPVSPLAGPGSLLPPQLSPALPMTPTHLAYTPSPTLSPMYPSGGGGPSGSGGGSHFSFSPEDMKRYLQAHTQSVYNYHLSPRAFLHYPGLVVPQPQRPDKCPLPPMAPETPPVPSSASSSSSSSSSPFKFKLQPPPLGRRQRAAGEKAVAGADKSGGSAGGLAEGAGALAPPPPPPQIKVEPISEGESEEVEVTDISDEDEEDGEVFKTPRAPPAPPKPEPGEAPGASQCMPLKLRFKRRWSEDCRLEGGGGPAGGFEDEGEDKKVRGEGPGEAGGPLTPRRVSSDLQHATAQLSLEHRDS
# Method in brief: as §1
# [12] = biological target: T7, ETV3L (Homo sapiens, UniProt Q6ZN32 1-361); conditions: protein: recombinant; tags: N-terminal GST; dsDNA, one strand shown
# T7 sequence: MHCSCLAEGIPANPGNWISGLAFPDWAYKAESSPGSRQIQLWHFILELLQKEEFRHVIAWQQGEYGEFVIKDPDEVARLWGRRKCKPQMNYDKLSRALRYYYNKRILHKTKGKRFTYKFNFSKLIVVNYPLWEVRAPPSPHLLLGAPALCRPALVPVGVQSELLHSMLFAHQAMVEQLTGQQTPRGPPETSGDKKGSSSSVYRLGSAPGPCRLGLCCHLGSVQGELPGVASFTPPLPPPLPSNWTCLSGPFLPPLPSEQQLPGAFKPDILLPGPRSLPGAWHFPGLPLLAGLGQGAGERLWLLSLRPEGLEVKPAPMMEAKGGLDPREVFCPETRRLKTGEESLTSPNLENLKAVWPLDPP
# Method in brief: as §1
# [13] = biological target: T8, ETS2 (Homo sapiens, UniProt P15036 1-469); conditions: protein: recombinant; tags: N-terminal GST; dsDNA, one strand shown
# T8 sequence: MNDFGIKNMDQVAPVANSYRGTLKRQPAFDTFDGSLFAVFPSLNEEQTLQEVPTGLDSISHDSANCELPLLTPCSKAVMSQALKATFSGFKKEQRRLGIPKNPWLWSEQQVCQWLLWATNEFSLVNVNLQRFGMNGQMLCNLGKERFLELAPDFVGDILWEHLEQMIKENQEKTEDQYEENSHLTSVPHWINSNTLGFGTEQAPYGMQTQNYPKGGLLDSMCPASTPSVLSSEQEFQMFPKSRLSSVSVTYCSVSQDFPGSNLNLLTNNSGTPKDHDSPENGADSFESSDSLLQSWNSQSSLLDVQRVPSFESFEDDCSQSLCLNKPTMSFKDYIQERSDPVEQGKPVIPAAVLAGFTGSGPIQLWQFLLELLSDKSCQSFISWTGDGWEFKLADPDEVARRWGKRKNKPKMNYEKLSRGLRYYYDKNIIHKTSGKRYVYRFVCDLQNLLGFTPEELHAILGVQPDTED
# Method in brief: as §1
# [14] = biological target: T9, SPDEF (Homo sapiens, UniProt O95238 1-335); conditions: protein: recombinant; tags: N-terminal GST; dsDNA, one strand shown
# T9 sequence: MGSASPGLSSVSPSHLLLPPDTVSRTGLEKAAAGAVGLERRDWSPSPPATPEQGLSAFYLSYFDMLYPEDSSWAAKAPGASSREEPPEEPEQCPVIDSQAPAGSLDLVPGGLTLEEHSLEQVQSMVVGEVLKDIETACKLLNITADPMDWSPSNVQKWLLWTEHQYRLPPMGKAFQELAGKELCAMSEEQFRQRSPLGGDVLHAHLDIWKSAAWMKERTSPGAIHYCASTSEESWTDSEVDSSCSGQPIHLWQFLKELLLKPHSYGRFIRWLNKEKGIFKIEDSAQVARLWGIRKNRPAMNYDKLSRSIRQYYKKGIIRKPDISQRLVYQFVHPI
# Method in brief: as §1
# [15] = biological target: T10, ETV7 (Homo sapiens, UniProt Q9Y603 1-341); conditions: protein: recombinant; tags: N-terminal GST; dsDNA, one strand shown
# T10 sequence: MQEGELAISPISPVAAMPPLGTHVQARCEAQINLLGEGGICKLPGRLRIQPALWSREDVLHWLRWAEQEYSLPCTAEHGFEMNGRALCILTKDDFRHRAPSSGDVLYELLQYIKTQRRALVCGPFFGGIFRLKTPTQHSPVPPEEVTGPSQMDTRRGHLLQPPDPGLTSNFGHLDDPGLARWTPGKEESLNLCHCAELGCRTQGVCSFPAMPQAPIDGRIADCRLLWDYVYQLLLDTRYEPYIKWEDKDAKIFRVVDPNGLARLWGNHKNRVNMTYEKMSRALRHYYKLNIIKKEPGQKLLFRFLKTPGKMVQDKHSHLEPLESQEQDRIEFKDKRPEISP
# Method in brief: as §1
# [16] = biological target: T11, ELF5 (Homo sapiens, UniProt Q9UKW6-2 1-255); conditions: protein: recombinant; tags: N-terminal GST; dsDNA, one strand shown
# T11 sequence: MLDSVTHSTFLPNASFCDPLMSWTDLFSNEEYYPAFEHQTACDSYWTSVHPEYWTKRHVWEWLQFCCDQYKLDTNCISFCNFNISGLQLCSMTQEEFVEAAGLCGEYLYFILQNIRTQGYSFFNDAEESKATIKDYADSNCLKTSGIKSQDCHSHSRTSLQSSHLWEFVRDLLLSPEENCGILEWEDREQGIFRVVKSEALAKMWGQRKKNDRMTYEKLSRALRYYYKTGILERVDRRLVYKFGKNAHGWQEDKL
# Method in brief: as §1
# [17] = biological target: T12, ETV3 (Homo sapiens, UniProt P41162-2 1-143); conditions: protein: recombinant; tags: N-terminal GST; dsDNA, one strand shown
# T12 sequence: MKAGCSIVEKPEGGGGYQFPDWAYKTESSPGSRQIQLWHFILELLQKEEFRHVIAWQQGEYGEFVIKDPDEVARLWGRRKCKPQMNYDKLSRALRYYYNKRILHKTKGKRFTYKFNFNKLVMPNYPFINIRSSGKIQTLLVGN
# Method in brief: as §1
# [18] = biological target: ETV6 (Homo sapiens, UniProt P41212 1-452); conditions: protein: recombinant; tags: N-terminal GST; dsDNA, one strand shown
# Method in brief: as §1
# Chain of ETV6 (P41212 whole entry): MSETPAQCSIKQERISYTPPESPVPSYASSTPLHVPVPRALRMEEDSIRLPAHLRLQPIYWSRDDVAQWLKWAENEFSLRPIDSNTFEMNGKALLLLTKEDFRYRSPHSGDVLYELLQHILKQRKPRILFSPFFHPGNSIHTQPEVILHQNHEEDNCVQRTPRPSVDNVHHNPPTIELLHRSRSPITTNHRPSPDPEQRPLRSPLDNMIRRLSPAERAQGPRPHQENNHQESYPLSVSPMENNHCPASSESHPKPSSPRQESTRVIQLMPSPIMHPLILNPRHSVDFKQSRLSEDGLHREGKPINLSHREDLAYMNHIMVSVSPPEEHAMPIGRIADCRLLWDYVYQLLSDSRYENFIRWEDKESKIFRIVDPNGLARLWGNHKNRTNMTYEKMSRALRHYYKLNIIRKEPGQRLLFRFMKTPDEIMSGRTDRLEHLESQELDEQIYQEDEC
# Chain of ELF4 (Q99607 whole entry): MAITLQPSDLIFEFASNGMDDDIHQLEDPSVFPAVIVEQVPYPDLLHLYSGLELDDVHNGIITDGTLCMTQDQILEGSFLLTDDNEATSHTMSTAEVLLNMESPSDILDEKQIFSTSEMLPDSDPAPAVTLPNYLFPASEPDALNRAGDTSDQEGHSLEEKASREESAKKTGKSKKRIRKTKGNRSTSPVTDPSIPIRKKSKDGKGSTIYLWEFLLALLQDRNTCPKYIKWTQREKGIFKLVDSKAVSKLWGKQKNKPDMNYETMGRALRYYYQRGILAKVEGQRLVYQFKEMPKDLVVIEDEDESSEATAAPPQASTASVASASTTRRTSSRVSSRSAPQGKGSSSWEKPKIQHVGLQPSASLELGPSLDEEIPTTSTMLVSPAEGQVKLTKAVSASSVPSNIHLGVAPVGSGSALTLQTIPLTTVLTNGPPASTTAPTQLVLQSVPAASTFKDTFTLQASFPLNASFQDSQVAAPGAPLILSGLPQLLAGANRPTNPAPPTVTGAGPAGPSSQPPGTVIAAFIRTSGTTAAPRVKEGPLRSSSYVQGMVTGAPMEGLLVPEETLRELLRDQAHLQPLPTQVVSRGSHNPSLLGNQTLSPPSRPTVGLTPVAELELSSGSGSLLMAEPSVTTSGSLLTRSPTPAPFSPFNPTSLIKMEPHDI
# Chain of CRX (O43186 whole entry): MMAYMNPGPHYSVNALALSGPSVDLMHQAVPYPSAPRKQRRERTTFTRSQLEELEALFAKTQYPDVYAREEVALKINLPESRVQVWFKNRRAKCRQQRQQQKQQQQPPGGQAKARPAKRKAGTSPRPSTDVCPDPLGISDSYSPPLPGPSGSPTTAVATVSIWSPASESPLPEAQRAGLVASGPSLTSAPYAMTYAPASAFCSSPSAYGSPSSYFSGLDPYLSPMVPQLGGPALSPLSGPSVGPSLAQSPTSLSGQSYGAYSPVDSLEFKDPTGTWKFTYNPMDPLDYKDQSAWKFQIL
# Chain of ETV5 (P41161 whole entry): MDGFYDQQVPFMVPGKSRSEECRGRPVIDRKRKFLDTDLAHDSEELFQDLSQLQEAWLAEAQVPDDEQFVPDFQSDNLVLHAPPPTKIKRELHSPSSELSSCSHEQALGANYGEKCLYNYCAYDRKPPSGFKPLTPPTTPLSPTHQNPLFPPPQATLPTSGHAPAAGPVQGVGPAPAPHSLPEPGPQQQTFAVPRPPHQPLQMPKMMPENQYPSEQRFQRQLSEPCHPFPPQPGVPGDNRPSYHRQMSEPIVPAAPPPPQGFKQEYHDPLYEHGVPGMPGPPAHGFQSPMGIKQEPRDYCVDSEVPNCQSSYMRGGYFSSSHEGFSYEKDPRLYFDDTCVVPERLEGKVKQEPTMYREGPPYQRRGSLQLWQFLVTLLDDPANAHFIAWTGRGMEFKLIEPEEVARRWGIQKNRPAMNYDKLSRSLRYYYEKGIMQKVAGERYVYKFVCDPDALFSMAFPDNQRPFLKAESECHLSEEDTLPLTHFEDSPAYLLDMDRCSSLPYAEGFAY
# Chain of HSF1 (Q00613 whole entry): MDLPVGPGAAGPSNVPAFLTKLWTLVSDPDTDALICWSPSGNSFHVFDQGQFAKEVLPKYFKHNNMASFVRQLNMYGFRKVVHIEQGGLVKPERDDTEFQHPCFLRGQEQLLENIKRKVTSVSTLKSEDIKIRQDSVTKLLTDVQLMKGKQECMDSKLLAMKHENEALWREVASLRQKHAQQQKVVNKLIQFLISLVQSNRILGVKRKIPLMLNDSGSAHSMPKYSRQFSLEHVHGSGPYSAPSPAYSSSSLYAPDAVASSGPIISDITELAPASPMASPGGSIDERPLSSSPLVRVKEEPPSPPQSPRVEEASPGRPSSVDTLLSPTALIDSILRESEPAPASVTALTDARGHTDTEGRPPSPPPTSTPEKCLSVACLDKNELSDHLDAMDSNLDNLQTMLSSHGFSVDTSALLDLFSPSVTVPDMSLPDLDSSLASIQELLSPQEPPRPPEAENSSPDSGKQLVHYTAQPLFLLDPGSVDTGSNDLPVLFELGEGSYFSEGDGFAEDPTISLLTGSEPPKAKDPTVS
# Chain of ETV1 (P50549 whole entry): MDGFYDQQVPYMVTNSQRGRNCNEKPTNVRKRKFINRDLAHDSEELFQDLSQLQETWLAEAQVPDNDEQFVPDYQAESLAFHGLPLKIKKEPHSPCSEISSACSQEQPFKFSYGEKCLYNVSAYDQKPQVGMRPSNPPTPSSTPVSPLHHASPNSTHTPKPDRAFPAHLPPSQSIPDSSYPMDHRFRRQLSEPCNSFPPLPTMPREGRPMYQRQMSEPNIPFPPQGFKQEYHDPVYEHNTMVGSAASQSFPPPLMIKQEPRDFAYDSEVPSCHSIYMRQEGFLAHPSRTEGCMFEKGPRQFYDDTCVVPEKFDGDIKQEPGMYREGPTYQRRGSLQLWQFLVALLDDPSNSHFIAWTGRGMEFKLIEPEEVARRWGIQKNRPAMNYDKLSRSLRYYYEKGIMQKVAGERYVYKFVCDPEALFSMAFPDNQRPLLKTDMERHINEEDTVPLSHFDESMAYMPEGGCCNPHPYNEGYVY
sequence,measurement,setting,value
TTGTAG,binding signal,[1],"1.02 fold enrichment (6-mer frequency, TF over GST control)"
same,binding signal,[2],"1.1 fold enrichment (6-mer frequency, TF over GST control)"
same,binding signal,[3],"1.23 fold enrichment (6-mer frequency, TF over GST control)"
same,binding signal,[4],"1.02 fold enrichment (6-mer frequency, TF over GST control)"
same,binding signal,[5],"1.2 fold enrichment (6-mer frequency, TF over GST control)"
same,binding signal,[6],"1.31 fold enrichment (6-mer frequency, TF over GST control)"
same,binding signal,[7],"1.15 fold enrichment (6-mer frequency, TF over GST control)"
same,binding signal,[8],"1.03 fold enrichment (6-mer frequency, TF over GST control)"
same,binding signal,[9],"1.13 fold enrichment (6-mer frequency, TF over GST control)"
same,binding signal,[10],"1.25 fold enrichment (6-mer frequency, TF over GST control)"
same,binding signal,[11],"1.14 fold enrichment (6-mer frequency, TF over GST control)"
same,binding signal,[12],"1.2 fold enrichment (6-mer frequency, TF over GST control)"
same,binding signal,[13],"1.17 fold enrichment (6-mer frequency, TF over GST control)"
same,binding signal,[14],"1.09 fold enrichment (6-mer frequency, TF over GST control)"
same,binding signal,[15],"1.12 fold enrichment (6-mer frequency, TF over GST control)"
same,binding signal,[16],"1.1 fold enrichment (6-mer frequency, TF over GST control)"
same,binding signal,[17],"1.13 fold enrichment (6-mer frequency, TF over GST control)"
same,binding signal,[18],"1.13 fold enrichment (6-mer frequency, TF over GST control)"
